From PubChem BioAssay
Inconclusive results are not listed. Active and inactive are the calls of the source.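 The calls were made as follows, unless noted: active = aptamer binding inhibition above 30%, about 3 SD of noise from non-fluorescent compounds; inactive = inhibition at or below 30%.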 Peptide text beside a SMILES is read from it. * marks the point of attachment. Boc = CC(C)(C)OC(=O)*

Assays:
[1] = yeast TOR pathway RPL19A-GFP modulators, primary screen, cell-based, S. cerevisiae, multiplex flow cytometry (AID 1862; in the data active = percent of DMSO control GFP below about 86%;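 also: lower values mimic rapamycin by blocking the RPL19A rise seen in DMSO cells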); settings: S. cerevisiae RPL19A-GFP strain, flow cytometry fluorescence, 3 h; at 10 µM; stronger effect = lower value
[2] = modulators of MEP2-GFP levels in yeast, primary screen, S. cerevisiae, multiplex flow cytometry (AID 1867;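 active = GFP response, as percent of the DMSO control, above the screen-wide mean plus 3 SD, about 139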;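 also: median GFP channel fluorescence of barcode-gated MEP2-GFP cells measured by flow cytometry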); settings: S. cerevisiae MEP2-GFP strain, 3 h, at 10 µM, stronger effect = higher value, 100% means same as DMSO wells
[3] = modulators of CIT2-GFP expression in yeast, primary screen, S. cerevisiae, GFP fusion, multiplex flow cytometry (AID 1870;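 active = percent response above a set limit, the screen-wide mean plus 3 SD, cut at about 130% in these data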;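 also: barcoded CIT2-GFP strain pooled with four other GFP strains with rapamycin as positive control; median GFP fluorescence per well over plate mean of DMSO wells so 100% = DMSO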); settings: 3 h, at 10 µM, stronger effect = higher value
[4] = modulators of LAP4-GFP expression in yeast, primary screen, S. cerevisiae, multiplex flow cytometry (AID 1873;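 active = GFP signal, as percent of the solvent control, above the screen mean plus 3 SD, about 149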); settings: 3 h, at 10 µM, stronger effect = higher value
[5] = modulators of AGP1-GFP expression in yeast TOR pathway, primary screen, cell-based, multiplex flow cytometry, S. cerevisiae (AID 1887;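 active = GFP signal above the screen-wide mean plus 3 SD, that is over about 124.5% of the solvent control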;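 also: AGP1-GFP fusion strain of S. cerevisiae within a five-strain barcoded multiplex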); settings: 3 h, at 10 µM, stronger effect = higher value
[6] = inhibitors of CD8+ T cell-vesicle binding, pilot screen, LFA-1/ICAM-1 modulator project, MLPCN validation set, flow cytometry (AID 2523;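 active = response below a set limit, under 55% cells CD8-positive and vesicle-bound, and CD8 cells' 90th-percentile brightness under 279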;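 as to vesicle binding response: mean PE anti-B7-1 fluorescence of CD8+ cells relative to row control; 100% = QL9-loaded vesicles with DMSO vehicle in the same plate row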); settings: 2C mouse CD8+ T cells, at 7 µM, stronger effect = lower value; double positive events: measured here: CD8+/vesicle+ event percentage
[7] = target: Integrin beta-1 (Homo sapiens) + Integrin alpha-4 (Homo sapiens) (UniProt P13612+P05556); assay: inhibition of HUTS-21 binding to VLA-4, pilot screen, VLA-4 allosteric modulator project, U937 cells, HUTS-21 mAb, flow cytometry, validation set (AID 2674;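 active = inhibition above 50%, about 3 SD of the validation set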;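 also: antibody binding induced by the VLA-4 ligand LDV present at three times its Kd; 0% = LDV ligand with antibody and no compound and 100% = antibody without LDV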); settings: HUTS-21 LIBS mAb binding, at 6.7 µM, stronger effect = higher value, binding induced by LDV ligand
[8] = superoxide lowering in aged yeast cells, pilot screen, validation compound set (AID 2706;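 active = superoxide response below 65% of plate, a cut near 3 SD across the whole screen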;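 also: yeast exposed to compound for one week at 30 degrees C before staining; 100% = mean of all compound wells on the same plate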); settings: S. cerevisiae aging, superoxide DHE fluorescence; at 10 µM, stronger effect = lower value
[9] = target: Beta-adrenergic receptor kinase 1 (Homo sapiens) (UniProt P25098); assay: GRK2 binders displacing RNA aptamer, biochemical, validation, human GRK2, bead flow cytometry (AID 488806); settings: bead-bound GRK2, FAM-aptamer displacement, at 10 µM, stronger effect = higher value
[10] = target: AP-2 complex subunit beta (Homo sapiens) (UniProt P63010); assay: inhibitors of arrestin peptide binding to AP2, pilot screen, biochemical, validation set, GST-AP2 beads, flow cytometry (AID 504541;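 active = inhibition above 54%, about 3 SD of non-fluorescent compounds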;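 also: AP2 carries R879A mutation and is captured from E. coli lysate; bead-bound FITC arrestin peptide fluorescence measuring arrestin peptide binding to AP2; 0% = DMSO wells and 100% = excess unlabeled arrestin peptide control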); settings: FITC arrestin peptide, at 10 µM, stronger effect = higher value, AP2 beta2 appendage fragment, R879A mutant
[11] = yeast V-ATPase proton transport modulators, S. cerevisiae, pHLuorin, HTS validation (AID 504600; in the data active = response above about 15%;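 also: plate controls were DMSO for no effect and reference compound for full effect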); settings: S. cerevisiae pHLuorin cytosolic pH, at 10 µM, stronger effect = higher value
[12] = test system: anti-desmoglein-3 scFv antibody binding to human DSG3; assay: inhibitors of anti-DSG3 scFv binding to DSG3, pilot screen, biochemical, validation compound set, bead-based, flow cytometry (AID 588368;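 active = binding below the plate cutoff, the plate median minus 3 SD, with a reading above zero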;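 also: signal is the median channel fluorescence of bead-bound GFP antibody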); settings: Protein G beads, DSG3-Fc, scFv-GFP binding, at 10 µM, stronger effect = lower value
[13] = inhibitors of fungal efflux pumps CDR1, CDR2, MDR1, pilot screen, validation compound set, multiplex, phenotypic (AID 588506;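 active = efflux inhibition above 0.42, the validation set average plus 4 SD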;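 also: Nile Red retained in cells so higher fluorescence means more efflux inhibition; 0 = negative control wells and 1 = enniatin B 25 µM full block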); settings: S. cerevisiae pump-expressing triplex, Nile Red efflux flow cytometry; at 10 µM; stronger effect = higher value; the pumps come from Candida albicans
[14] = target: ATP-binding cassette sub-family B member 6 (Homo sapiens) (UniProt Q9NP58); assay: ABCB6 transporter inhibitors, pilot screen, K562-ABCB6 cells, flow cytometry, validation set (AID 588550;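 active = inhibition above the screen-wide mean plus 3 SD, about 51%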;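 also: 0% = DMSO wells and 100% = benzethonium chloride 70 µM positive control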); settings: K562-ABCB6 porphyrin accumulation, 1 h, at 10 µM, stronger effect = higher value
[15] = promoters of myeloid differentiation in arrested cells, primary screen, cell-based, GFP/MAC1 double positive, flow cytometry, validation set (AID 588685;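 active = differentiation response of at least 50%, scaled between solvent and reference control, from cells with both markers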;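 also: compound exposure lasts four days before antibody staining and flow analysis; 0% = DMSO wells and 100% = 5 µM fulvestrant positive control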); settings: ER-HoxA9 marrow cells, stronger effect = higher value, normalized: vehicle 0, fulvestrant 100
[16] = target: Beta-2 adrenergic receptor (Homo sapiens) (UniProt P07550); assay: beta2AR agonists driving receptor internalization, pilot screen, cell-based, FAP fluorogen, flow cytometry, validation set (AID 504459;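 active = percent response above 42, roughly 3 SD of non-fluorescent test compounds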;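 also: agonist-driven loss of surface beta2AR via internalization measured by FAP dye flow cytometry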); settings: Am2.2-beta2AR cells, FAP surface receptor flow cytometry; at 10 µM; stronger effect = higher value
Beta-2 adrenergic receptor (Homo sapiens), sequence (P07550 whole entry, looked up): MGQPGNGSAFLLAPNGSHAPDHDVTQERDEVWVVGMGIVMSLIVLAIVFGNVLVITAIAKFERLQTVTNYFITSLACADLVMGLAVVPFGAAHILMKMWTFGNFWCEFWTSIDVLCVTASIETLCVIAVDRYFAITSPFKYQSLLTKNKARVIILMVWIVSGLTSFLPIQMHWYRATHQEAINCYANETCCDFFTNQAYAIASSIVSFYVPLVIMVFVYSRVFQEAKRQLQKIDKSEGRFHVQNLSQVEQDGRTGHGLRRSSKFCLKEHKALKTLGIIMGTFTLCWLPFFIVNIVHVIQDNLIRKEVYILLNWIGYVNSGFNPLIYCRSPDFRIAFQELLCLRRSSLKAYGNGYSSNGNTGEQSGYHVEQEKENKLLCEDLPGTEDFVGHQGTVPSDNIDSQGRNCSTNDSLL

AP-2 complex subunit beta (Homo sapiens), sequence (P63010 whole entry, looked up, the tested form may be a part, one chain of several): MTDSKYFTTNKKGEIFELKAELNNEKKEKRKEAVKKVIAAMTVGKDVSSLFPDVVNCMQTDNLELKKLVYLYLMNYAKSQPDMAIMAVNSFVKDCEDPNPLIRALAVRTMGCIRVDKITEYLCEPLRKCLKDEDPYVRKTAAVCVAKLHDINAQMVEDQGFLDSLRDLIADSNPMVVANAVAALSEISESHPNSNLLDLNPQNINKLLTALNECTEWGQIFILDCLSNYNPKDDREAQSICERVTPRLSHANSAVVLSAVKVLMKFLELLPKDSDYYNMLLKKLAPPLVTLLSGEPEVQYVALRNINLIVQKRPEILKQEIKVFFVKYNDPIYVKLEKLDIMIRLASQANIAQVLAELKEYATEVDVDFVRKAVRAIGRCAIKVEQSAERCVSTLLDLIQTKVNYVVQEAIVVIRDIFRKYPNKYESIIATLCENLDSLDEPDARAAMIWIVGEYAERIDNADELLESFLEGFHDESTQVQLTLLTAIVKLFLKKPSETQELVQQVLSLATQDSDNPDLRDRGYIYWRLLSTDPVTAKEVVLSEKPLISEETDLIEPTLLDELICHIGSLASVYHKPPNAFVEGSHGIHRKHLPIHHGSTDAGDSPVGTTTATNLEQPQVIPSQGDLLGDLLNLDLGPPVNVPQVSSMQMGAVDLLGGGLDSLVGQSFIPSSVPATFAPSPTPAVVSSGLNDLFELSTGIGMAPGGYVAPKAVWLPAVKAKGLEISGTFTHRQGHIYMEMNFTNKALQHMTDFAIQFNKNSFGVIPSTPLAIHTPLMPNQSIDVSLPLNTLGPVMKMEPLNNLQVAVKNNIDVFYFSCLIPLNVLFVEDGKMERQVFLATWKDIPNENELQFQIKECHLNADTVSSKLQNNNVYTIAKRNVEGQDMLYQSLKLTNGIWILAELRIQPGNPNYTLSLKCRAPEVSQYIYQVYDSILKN
Integrin beta-1 (Homo sapiens) + Integrin alpha-4 (Homo sapiens), sequence (P05556 whole entry, looked up): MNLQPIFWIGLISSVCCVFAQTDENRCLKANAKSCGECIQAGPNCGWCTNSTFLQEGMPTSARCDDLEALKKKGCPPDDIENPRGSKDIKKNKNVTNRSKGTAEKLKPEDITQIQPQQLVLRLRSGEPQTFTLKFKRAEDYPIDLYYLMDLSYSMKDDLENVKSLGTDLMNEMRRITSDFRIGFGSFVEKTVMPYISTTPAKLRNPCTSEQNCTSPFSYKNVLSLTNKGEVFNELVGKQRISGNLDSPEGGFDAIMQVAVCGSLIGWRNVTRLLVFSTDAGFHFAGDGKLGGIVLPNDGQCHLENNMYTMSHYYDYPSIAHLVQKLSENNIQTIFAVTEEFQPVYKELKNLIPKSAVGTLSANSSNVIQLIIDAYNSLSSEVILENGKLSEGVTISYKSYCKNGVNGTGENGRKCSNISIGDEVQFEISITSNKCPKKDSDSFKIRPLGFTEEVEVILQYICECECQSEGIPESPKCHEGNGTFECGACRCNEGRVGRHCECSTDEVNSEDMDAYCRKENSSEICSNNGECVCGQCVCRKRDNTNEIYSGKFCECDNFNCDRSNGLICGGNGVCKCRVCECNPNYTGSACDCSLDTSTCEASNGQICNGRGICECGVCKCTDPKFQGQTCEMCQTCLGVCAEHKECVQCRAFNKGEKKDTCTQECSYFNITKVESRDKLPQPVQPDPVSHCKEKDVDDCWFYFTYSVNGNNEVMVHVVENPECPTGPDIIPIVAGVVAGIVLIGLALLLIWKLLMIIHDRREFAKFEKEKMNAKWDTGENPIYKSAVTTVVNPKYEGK
Integrin beta-1 (Homo sapiens) + Integrin alpha-4 (Homo sapiens), sequence (P13612 whole entry, looked up): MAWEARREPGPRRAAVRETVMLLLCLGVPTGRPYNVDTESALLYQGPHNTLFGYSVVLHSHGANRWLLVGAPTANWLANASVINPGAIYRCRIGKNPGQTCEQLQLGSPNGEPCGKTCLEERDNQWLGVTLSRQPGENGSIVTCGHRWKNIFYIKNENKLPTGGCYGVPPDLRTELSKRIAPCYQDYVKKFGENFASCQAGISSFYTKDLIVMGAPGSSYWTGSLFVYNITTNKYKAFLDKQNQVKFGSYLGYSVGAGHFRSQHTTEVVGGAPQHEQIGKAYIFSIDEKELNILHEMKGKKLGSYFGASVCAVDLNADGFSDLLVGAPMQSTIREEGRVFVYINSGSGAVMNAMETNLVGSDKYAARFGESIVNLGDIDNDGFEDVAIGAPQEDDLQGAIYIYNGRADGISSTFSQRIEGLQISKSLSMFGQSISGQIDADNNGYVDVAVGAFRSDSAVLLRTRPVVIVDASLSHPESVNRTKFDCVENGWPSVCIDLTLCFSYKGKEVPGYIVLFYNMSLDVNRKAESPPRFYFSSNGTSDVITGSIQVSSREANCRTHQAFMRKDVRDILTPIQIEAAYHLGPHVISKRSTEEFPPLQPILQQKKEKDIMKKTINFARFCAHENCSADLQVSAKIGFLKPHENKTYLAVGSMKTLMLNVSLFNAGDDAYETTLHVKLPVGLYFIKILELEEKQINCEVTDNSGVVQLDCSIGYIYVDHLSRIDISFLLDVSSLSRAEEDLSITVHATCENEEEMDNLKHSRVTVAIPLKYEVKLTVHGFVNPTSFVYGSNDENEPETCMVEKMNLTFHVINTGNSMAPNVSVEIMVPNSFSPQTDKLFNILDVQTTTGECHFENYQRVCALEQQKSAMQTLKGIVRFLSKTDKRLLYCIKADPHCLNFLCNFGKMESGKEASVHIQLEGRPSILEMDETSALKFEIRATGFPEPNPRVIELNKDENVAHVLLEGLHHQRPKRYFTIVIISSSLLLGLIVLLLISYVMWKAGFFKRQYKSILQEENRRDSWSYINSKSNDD
Beta-adrenergic receptor kinase 1 (Homo sapiens), sequence (P25098 whole entry, looked up, the tested form may be a part): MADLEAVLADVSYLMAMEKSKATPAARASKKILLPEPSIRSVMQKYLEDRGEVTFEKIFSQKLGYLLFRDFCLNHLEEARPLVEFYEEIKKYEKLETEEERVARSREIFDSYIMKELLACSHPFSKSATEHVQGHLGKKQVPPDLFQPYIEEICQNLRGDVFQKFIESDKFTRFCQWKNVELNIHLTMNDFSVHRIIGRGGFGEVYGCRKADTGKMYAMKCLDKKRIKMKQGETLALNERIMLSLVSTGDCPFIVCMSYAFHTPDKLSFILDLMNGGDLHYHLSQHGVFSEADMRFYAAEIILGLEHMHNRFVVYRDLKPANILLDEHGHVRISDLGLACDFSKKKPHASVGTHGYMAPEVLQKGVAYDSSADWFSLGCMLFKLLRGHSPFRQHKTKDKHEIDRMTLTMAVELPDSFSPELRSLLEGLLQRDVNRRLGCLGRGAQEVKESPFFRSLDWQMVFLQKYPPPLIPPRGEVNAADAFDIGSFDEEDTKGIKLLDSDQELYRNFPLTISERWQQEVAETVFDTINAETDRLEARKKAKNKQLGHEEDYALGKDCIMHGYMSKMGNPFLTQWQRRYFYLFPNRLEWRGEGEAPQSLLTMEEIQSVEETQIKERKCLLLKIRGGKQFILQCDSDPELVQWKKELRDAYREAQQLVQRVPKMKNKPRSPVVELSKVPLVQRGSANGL
ATP-binding cassette sub-family B member 6 (Homo sapiens), sequence (Q9NP58 whole entry, looked up): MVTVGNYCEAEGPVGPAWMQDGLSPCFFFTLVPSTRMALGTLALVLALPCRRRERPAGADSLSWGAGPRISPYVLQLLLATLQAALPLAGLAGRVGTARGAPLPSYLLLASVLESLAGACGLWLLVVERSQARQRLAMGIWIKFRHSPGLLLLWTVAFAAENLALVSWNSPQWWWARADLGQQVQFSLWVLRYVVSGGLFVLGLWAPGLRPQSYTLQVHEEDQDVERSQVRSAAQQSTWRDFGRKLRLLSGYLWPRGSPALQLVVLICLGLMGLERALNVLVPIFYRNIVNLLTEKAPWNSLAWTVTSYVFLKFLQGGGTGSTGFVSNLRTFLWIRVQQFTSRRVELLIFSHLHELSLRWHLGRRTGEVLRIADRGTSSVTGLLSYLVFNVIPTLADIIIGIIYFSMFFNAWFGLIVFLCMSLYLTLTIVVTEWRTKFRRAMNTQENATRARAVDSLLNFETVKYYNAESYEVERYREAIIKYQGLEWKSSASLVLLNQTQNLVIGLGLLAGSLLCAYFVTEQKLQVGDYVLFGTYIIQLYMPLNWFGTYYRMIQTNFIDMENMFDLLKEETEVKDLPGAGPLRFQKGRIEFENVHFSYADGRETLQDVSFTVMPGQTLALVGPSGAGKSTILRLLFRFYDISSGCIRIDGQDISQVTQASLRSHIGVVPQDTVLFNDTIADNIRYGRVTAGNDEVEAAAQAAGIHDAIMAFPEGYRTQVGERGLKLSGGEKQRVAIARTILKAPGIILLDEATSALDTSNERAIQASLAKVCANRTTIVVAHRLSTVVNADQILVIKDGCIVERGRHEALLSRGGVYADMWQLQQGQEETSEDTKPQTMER

SMILES	percent of DMSO control GFP [1]	GFP response vs DMSO [2]	percent response of DMSO control [3]	GFP response vs DMSO [4]	GFP response, % of DMSO [5]	double positive events [6] [%]	vesicle binding response [6]	inhibition [7]	superoxide response (% of plate) [8]	aptamer binding inhibition [9]	inhibition [10]	response [11]	binding (% of control) [12]	efflux inhibition (fraction of control) [13]	inhibition [14]	differentiation response [15]	response [16]
O=c1nc2cccc3c2=c(/c1=C(\O)c1ccccc1)c1ccccc1c3=O	102% (inactive)	102% (inactive)	105% (inactive)	96.4% (inactive)	99.3% (inactive)	47.4	175% (inactive)	-23.6% (inactive)	99.9% (inactive)	8% (inactive)	17.9% (inactive)	1.67% (inactive)	91% (inactive)	-0.16 (inactive)	9% (inactive)	-6.66% (inactive)	–
O=C1N=c2ccccc2=C1c1[nH]c(=S)[nH]c1O	98.8% (inactive)	96.9% (inactive)	106% (inactive)	81.3% (inactive)	99.6% (inactive)	56.8	181% (inactive)	2.56% (inactive)	98.7% (inactive)	-2% (inactive)	2.65% (inactive)	3.63% (inactive)	98% (inactive)	-0.12 (inactive)	8% (inactive)	-19.6% (inactive)	–
Cn1cc(CN2CCCC(CO)(Cc3cccc(Cl)c3)C2)cn1 (stereo not given)	98% (inactive)	102% (inactive)	98.2% (inactive)	97.2% (inactive)	99.5% (inactive)	59.5	57.6% (inactive)	9.71% (inactive)	92.7% (inactive)	0% (inactive)	–	-0.03% (inactive)	102% (inactive)	-0.66 (inactive)	2% (inactive)	-1.88% (inactive)	30.5% (inactive)
COc1ccc([C@@H]2Sc3ccccc3N(CCN(C)C)C(=O)[C@@H]2OC(C)=O)cc1	104% (inactive)	102% (inactive)	105% (inactive)	93.3% (inactive)	101% (inactive)	62.9	200% (inactive)	-0.24% (inactive)	101% (inactive)	-1% (inactive)	5.2% (inactive)	-4.23% (inactive)	99.1% (inactive)	0.03 (inactive)	-227% (inactive)	-8.27% (inactive)	–
Cn1c(=O)c2c(ncn2Cc2ccccc2)n(C)c1=O	100% (inactive)	105% (inactive)	88.6% (inactive)	103% (inactive)	109% (inactive)	65.2	182% (inactive)	-1.97% (inactive)	96.4% (inactive)	0% (inactive)	–	-0.4% (inactive)	104% (inactive)	0 (inactive)	6% (inactive)	-16.8% (inactive)	-23% (inactive)
CC(C)CC(NC(=O)C1CCCN1C(=O)OC(C)(C)C)C(=O)NCC(N)=O (stereo not drawn) (Boc-Pro-Leu-Gly-NH2; configuration not given here)	97.3% (inactive)	98.9% (inactive)	92% (inactive)	94.3% (inactive)	91.8% (inactive)	62.8	171% (inactive)	-3.97% (inactive)	89.5% (inactive)	4% (inactive)	-1.69% (inactive)	-1.76% (inactive)	102% (inactive)	0.18 (inactive)	8% (inactive)	19.2% (inactive)	–
COc1ccc2c(c1)CC[C@@H]1[C@@H]2CC[C@]2(C)C(=O)CC[C@@H]12	102% (inactive)	102% (inactive)	98.6% (inactive)	133% (inactive)	104% (inactive)	58.2	122% (inactive)	-7.79% (inactive)	98.6% (inactive)	-1% (inactive)	-2.71% (inactive)	109% (active)	102% (inactive)	–	3% (inactive)	-0.18% (inactive)	-15.3% (inactive)
COc1ccc(C(=O)/C=C/c2ccc(OC(=O)c3cc(OC)c(OC)c(OC)c3)cc2)cc1	100% (inactive)	102% (inactive)	87.3% (inactive)	114% (inactive)	105% (inactive)	60.7	179% (inactive)	-7.93% (inactive)	96.7% (inactive)	-2% (inactive)	–	-3.29% (inactive)	97.4% (inactive)	0.42 (inactive)	0% (inactive)	20.6% (inactive)	-6.42% (inactive)
CN(C)c1ccc(O)c2c1CC1CC3[C@@H](N(C)C)C(=O)C(C(N)=O)=C(O)[C@]3(O)C(=O)C1=C2O (stereo not given in full)	100% (inactive)	101% (inactive)	97.6% (inactive)	93.7% (inactive)	93% (inactive)	63	162% (inactive)	4.27% (inactive)	99.5% (inactive)	29% (inactive)	6.63% (inactive)	-2.16% (inactive)	93.6% (inactive)	–	6% (inactive)	-3.11% (inactive)	1.7% (inactive)
CCC(C)NCCOCCOc1ccc(Cl)c2ccccc12 (stereo not given)	96.6% (inactive)	123% (inactive)	107% (inactive)	99% (inactive)	96.1% (inactive)	56.7	204% (inactive)	26.8% (inactive)	83.4% (inactive)	-5% (inactive)	–	-0.59% (inactive)	108% (inactive)	0.09 (inactive)	6% (inactive)	24.6% (inactive)	34.5% (inactive)
